From PubChem BioAssay
IDE inh = inhibitors of human insulin-degrading enzyme in cells; HEK cells, FAbetaB cleavage, fluorescence polarization; inhibition, % at 5.59 µM; 320,000 tested, 0.41% active;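 active = percent inhibition above the average of all tested compounds plus 3 SD, set per screening campaign, cut at about 16% in these data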;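 also: IDE supplied by intact live HEK cells; FP after avidin binding of uncleaved biotin substrate so inhibition keeps polarization high; 0% = DMSO wells and 100% = 60 µM reference IDE inhibitor Ii1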
PfM18AAP inh = PfM18AAP enzyme inhibition | inhibition, % at 7.35 µM | 290,000 tested, 1.2% active | recombinant PfM18AAP, H-Glu-NHMec fluorogenic cleavage;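 active = inhibition above the campaign mean inhibition over all tested compounds plus 3 SD, cut at about 28% in these data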;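 also: 0% = plate median of test compound wells and 100% = 2 mM ZnCl2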
ALR inh = inhibitors of human sulfhydryl oxidase ALR; 290,000 tested, 3.8% active; inhibition, % (concentration not given with the values); P55789; purified ALR, DTT oxidation, H2O2 HRP-luminol luminescence;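 active = mean replicate inhibition above about 79%, with every replicate also reaching it, limit read from the data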
PolyA inhibitor = inhibitors of polyadenylation in S. cerevisiae; activity score, % at 12 µM; 300,000 tested, 0.02% active; S. cerevisiae SKY197-pL101 polyadenylation reporter, beta-gal luminescence; efflux-impaired pdr1/pdr3 knockout yeast; score 100 = 6 SD above DMSO;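 active = lowest replicate activity score at least 50, where 100 means six control SD above control mean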;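 also: yeast exposed to compound for 9 h at 30 °C; higher score means more reporter readthrough which indicates perturbed polyadenylation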
CaV13 ICDI inh = Disruptors of the CACNA1D IQ motif to Ca2+-dependent inactivation inhibitor domain association, primary screening, Förster resonance energy transfer in intact living …. 340,000 tested, 0.098% active. AID 743397. inhibition, % at 12.3 µM. HEK cells, CFP/YFP FRET ICDI-IQ, plate reader, 10 min; percent FRET-ratio fall versus neutral wells;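 active = mean replicate inhibition of at least 30% and at least 1% of replicates passing that level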;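 also: 0% = median of the neutral control wells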
IDE act = boosts human insulin-degrading enzyme activity in HEK cells | activation, % at 5.96 µM | P14735 | 340,000 tested, 0.073% active | FAbeta-B cleavage, fluorescence polarization; 0% vehicle, 100% cell-free pure enzyme wells;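 active = activation above the mean of all tested compounds plus 3 SD, set per screening campaign, cut at about 17% in these data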
Numbers without * were called inactive. This is a sample that favours compounds with a hit; in the whole collection about 4.1% have one here.

Screening NC(=O)Nc1ccc(Nc2ccccc2)cc1 returned IDE inh 7, PfM18AAP inh 5, ALR inh 99*, PolyA inhibitor 20, CaV13 ICDI inh -15 and IDE act 2.
Screening CCOC(=O)/C(=C/c1c[nH]c2ccccc12)NC(C)=O returned IDE inh 3, PfM18AAP inh -6, ALR inh 97*, PolyA inhibitor 5, CaV13 ICDI inh -6 and IDE act 5.
`O=C(CSc1nc2ccccc2c2c1CCCC2)N1CCOCC1` gave IDE inh -5, PfM18AAP inh -1, ALR inh 2, PolyA inhibitor -13, CaV13 ICDI inh -4 and IDE act 5.
`O=C(CNC(=O)c1cccs1)Nc1ccc2c(c1)OCCO2` gave IDE inh -5, ALR inh -2, PolyA inhibitor -12, CaV13 ICDI inh -6 and IDE act 5.
Screening CC(NC(=S)Nc1c(Br)cccc1OC(F)F)C(C)(C)C (stereo not drawn) returned IDE inh 3, PfM18AAP inh -5, ALR inh 40, PolyA inhibitor -2, CaV13 ICDI inh -5 and IDE act 1.
For O=C(Cc1c(Cl)cccc1Cl)NCCc1ccc(Cl)cc1 the results were IDE inh 0, PfM18AAP inh -2, ALR inh -6, PolyA inhibitor -10, CaV13 ICDI inh -8 and IDE act -4.
For C/C(=N\Nc1ccc(C)c(Cl)c1)c1cccnc1 the results were IDE inh 7, PfM18AAP inh 18, ALR inh 99*, PolyA inhibitor 7, CaV13 ICDI inh -4 and IDE act -3.
Screening CCOc1cc(C(=O)Nc2ccc(C(=O)NCCN(CC)CC)cc2)ccc1OCC(=O)N1CCOCC1 returned CaV13 ICDI inh -7 and IDE act -1.
For CC(OC(=O)CCN1C(=O)c2cccc([N+](=O)[O-])c2C1=O)C(=O)Nc1cc(Cl)cc(Cl)c1 (stereo not drawn) the results were IDE inh 4, PfM18AAP inh -1, ALR inh -8, PolyA inhibitor 5, CaV13 ICDI inh -5 and IDE act 0.
For NNc1cc([N+](=O)[O-])cc2c1C(=O)N(Cc1ccccc1)S2=O (stereo not drawn) the results were IDE inh 6, PfM18AAP inh 42*, ALR inh -17, PolyA inhibitor -14, CaV13 ICDI inh 7 and IDE act -7.
`Cc1ccc(CCNC(=O)CS(=O)Cc2nc(-c3ccccc3Cl)oc2C)cc1` (stereo not drawn) gave IDE inh 5, PfM18AAP inh -10, ALR inh 99*, PolyA inhibitor 2, CaV13 ICDI inh -2 and IDE act 4.
For CC(C)NCc1nnc(-c2ccccc2Cl)o1 the results were IDE inh 2, PfM18AAP inh 0, ALR inh -18, PolyA inhibitor 14, CaV13 ICDI inh -2 and IDE act 4.
CC(C)NC(=O)C1(C)CCN1C(=O)c1ccccc1F (stereo not drawn) was read as CaV13 ICDI inh -5.
O=C(CSCc1ccccc1Br)NNC(=S)NCc1ccco1 was read as IDE inh -3, PfM18AAP inh 29*, ALR inh -8, PolyA inhibitor -12, CaV13 ICDI inh -2 and IDE act -10.
Screening CC(=O)NC1=NC(=O)/C(=C/c2cn(C(C)=O)nc2-c2ccccc2)S1 returned IDE inh 20*, PfM18AAP inh 2, PolyA inhibitor -12, CaV13 ICDI inh -3 and IDE act -4.
Screening Cc1nn(CC(=O)NC(=O)NC2CCCC(C)C2C)c(=O)c(C#N)c1C (stereo not drawn) returned IDE inh 1, ALR inh -12, PolyA inhibitor 0, CaV13 ICDI inh -5 and IDE act 1.
